Assay outcomes from PubChem.
Shown are actives, neighbours in structure and some others; about 17% of the full set was active somewhere.
DT40 TDP1 no CPT: qHTS for Inhibitors of human tyrosyl-DNA phosphodiesterase 1 (TDP1): qHTS in cells in absence of CPT. DT40 Tdp1-/- hTDP1 cells, no CPT, ATP luminescence, 48 h. Potency, µM (titrated, usually from 46.2 µM), for inactives: top-dose activity change, negative = growth inhibition, actives largely listed as inhibitors. actives 15% (n = 420,000). AID 686978, 2013; note: % is set by controls: 0 for no effect and ±100 for the full control effect; nearly all actives have a fitted effect of over 55% in size
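Readout: luminescence from CellTiter-Glo after 30 min in the dark at RT. Cells: DT40 Tdp1-/- with stable hTDP1, 400/well. Exposure: compounds alone, ≥48 hr, 37 °C.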
TDP1 cell CPT: qHTS for Inhibitors of human tyrosyl-DNA phosphodiesterase 1 (TDP1): qHTS in cells in presence of CPT. chicken DT40 Tdp1-/-;hTDP1 cells + 20 nM CPT, ATP luminescence, 48 h. Potency, µM (series often up to 46.2 µM), for inactives: at the highest dose activity change, negative = growth inhibition, hits mostly inhibitors. actives 12% (n = 420,000); note: % is set by controls: 0 for no effect and ±100 for the full control effect; nearly all actives have a fitted effect of over 55% in size
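Chicken DT40 Tdp1-/- cells stably complemented with human TDP1 were seeded at 400 cells/well in medium containing 20 nM camptothecin, exposed to pin-transferred compounds, and grown at 37 °C for at least 48 hr. Viability was read as ATP luminescence.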
TDP1 block: qHTS Assay for Inhibitors of Tyrosyl-DNA Phosphodiesterase (TDP1); Tyrosyl-DNA phosphodiesterase 1 (Homo sapiens), Q9NUW8; recombinant TDP1, AlphaScreen DNA substrate cleavage; Potency, µM (top dose mostly 130 µM), for the others: at the top dose activity change, negative = inhibition, usual class: inhibitors; actives 0.28% (n = 350,000); note: % is set by controls: 0 for no effect and ±100 for the full control effect; nearly all actives have a fitted effect of over 40% in size
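Recombinant E. coli-expressed Tdp1 (1 nM) preincubated with compound 15 min at RT, then 5'-biotin/3'-phosphotyrosine-FITC DNA substrate (15 nM) added for 5 min. AlphaScreen beads (10 ug/ml) added, 10 min RT; tyrosine-FITC cleavage read as signal loss.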
ClpP mod: qHTS Assay for Activators of ClpP; ATP-dependent Clp protease proteolytic subunit (Bacillus subtilis (strain 168)), P80244; purified B. subtilis ClpP, FRET peptide cleavage, 20 min; Potency, µM (titrated, usually from 57.5 µM), for inactives: top-dose activity change, negative = active; actives 1.9% (n = 340,000); active = well fitted falling curve with a large enough effect; inconclusive = small, poorly fitted or top-dose-only effect; inactive = no such curve, though single readings can be large or run the other way; note: the source files actives as falling curves though it sought activators and does not explain the sign; nearly all actives have a fitted effect of over 65% in size
Target sequence (P80244 whole entry, looked up): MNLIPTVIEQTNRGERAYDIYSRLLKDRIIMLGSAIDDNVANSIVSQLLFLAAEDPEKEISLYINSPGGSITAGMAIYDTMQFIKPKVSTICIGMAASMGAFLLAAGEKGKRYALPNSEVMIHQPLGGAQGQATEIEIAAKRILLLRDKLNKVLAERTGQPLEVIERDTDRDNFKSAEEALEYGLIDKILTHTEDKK
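Purified B. subtilis ClpP, 10 microg/mL final in Tris/HCl pH8 with KCl, BSA, glycerol and Tween-20, cleaved an Abz/nitrotyrosine-quenched decapeptide. Fluorescence (ex 320, em 430) was read at 0 and 20 min at room temperature. Delta was normalized to 5.8 microM ADEP and DMSO/no-enzyme controls.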
Active calls of the source: *; [ ] = another dose, or the depositor's remark. Unless noted, calls come from the whole dose curve; as a rule, active = well fitted curve in the direction sought with a large enough effect; inconclusive = small, poorly fitted or top-dose-only effect, or another doubt; inactive = no such curve, though single readings can be large; an effect the other way counts as inactive or inconclusive. Potency is the fitted concentration of half-maximal effect.

Screening Clc1cccc(OCCN2CCCC2)c1 returned DT40 TDP1 no CPT -17.4%, TDP1 cell CPT 0.0%, TDP1 block 4.7% and ClpP mod -1.9%.
For COC(=O)c1ccc(/C=C2\SC(=S)N(CCCC(=O)N3CCOCC3)C2=O)cc1 the results were DT40 TDP1 no CPT 6.8% and TDP1 cell CPT -2.5%.
`C=CCN(C)CC/C=C1\c2ccccc2CSc2ccccc21` gave DT40 TDP1 no CPT inconclusive, TDP1 cell CPT inconclusive, TDP1 block 5.9%[56.1 µM] and ClpP mod 3.4%.
Screening O=C1c2ccccc2NC(c2ccc3c(c2)OCO3)N1Cc1ccco1 (configuration not stated) returned DT40 TDP1 no CPT inconclusive, TDP1 cell CPT inconclusive, TDP1 block 2.1% and ClpP mod 4.2%.
O=C(c1ccccc1)c1c[nH]c(C(=O)NNc2ccccc2)c1 was read as DT40 TDP1 no CPT -16.1%, TDP1 cell CPT 5.8% and TDP1 block 7.4%.
For COc1cc(C(=O)NCC(c2cccnc2)N2CCN(c3ccc(F)cc3)CC2)cc(OC)c1OC (configuration not stated) the results were DT40 TDP1 no CPT 20.6µM*, TDP1 cell CPT inconclusive, TDP1 block 2.3% and ClpP mod 0.0%.
For O=C(O)c1cccc(NC(=S)NC(NC(=O)c2cccc([N+](=O)[O-])c2)C(Cl)(Cl)Cl)c1 (configuration not stated) the results were DT40 TDP1 no CPT 1.3%, TDP1 cell CPT 1.9%, TDP1 block 79.4µM* and ClpP mod -6.0%.
Screening CCN(C)c1ccc(/C=N\n2nnnc2N)cc1 returned DT40 TDP1 no CPT 5.8µM*, TDP1 cell CPT 7.31µM*, TDP1 block 50.1µM* and ClpP mod -10.8%.
`O=C1C(Cc2ccccc2)Nc2ncnc(N3CCCCC3)c2N1Cc1ccc(Cl)cc1` (configuration not stated) gave DT40 TDP1 no CPT 16.4µM*, TDP1 cell CPT inconclusive and ClpP mod 0.0%.
Screening NC(=O)c1cccc(-c2coc3c(C(=O)NCCc4ccccc4)cccc23)c1 returned DT40 TDP1 no CPT inconclusive, TDP1 cell CPT inconclusive and ClpP mod -13.8%.
`N#Cc1ccsc1NC(=O)COC(=O)C1=NNC(=O)CC1` gave DT40 TDP1 no CPT 20.4%, TDP1 cell CPT -4.9%, TDP1 block -19.5% and ClpP mod -1.3%.
COc1cccc(OC)c1C(=O)Nc1ccncc1 was read as DT40 TDP1 no CPT 1.6%, TDP1 cell CPT 0.5% and ClpP mod -0.9%.
For CC(C)(C)c1ccc(-c2noc(CNC(=O)c3ccco3)n2)cc1 the results were DT40 TDP1 no CPT inconclusive, TDP1 cell CPT -28.9% and TDP1 block 7.5%.
Screening CCCCCNC(=O)C(=O)NCC(c1ccc2c(c1)OCO2)N1CCOCC1 (configuration not stated) returned DT40 TDP1 no CPT -19.1%, TDP1 cell CPT -11.6%, TDP1 block -1.1% and ClpP mod 0.8%.
For CCCCC#CC1C=CC(Oc2cc(OC)c(OC)c(OC)c2)C(CO)O1 (configuration not stated) the results were TDP1 block 9.0%[21 µM].
`COCCn1c(SCc2cccc(F)c2)nc2cc(C(=O)OC)ccc2c1=O` gave DT40 TDP1 no CPT inconclusive, TDP1 cell CPT 20.6µM* and ClpP mod inconclusive.
For CCOC(=O)c1cnc(Nc2nc3ccccc3o2)nc1C the results were DT40 TDP1 no CPT 3.16µM*, TDP1 cell CPT 3.16µM*, TDP1 block 3.6% and ClpP mod -1.3%.
`COc1ccc(Cc2nnc(SCC(=O)N3CCCCC3)o2)cc1` gave DT40 TDP1 no CPT 23.1µM*, TDP1 cell CPT 4.5%, TDP1 block 4.7% and ClpP mod -0.6%.
`CCOC(=O)C1=C(CSc2nc3c(cc2C#N)CN(C)CC3)OC(N)=C(C#N)C1c1ccc(Cl)cc1` (configuration not stated) gave DT40 TDP1 no CPT inconclusive, TDP1 cell CPT inconclusive, TDP1 block 4.8% and ClpP mod -12.4%.
Screening O=C(OCN1C(=O)c2ccccc2C1=O)c1cc(S(=O)(=O)N2CCOCC2)ccc1F returned DT40 TDP1 no CPT 11.7%, TDP1 cell CPT -3.4%, TDP1 block -0.1% and ClpP mod -16.9%.
`Cc1ccc(CN2C[C@H](Sc3ccccn3)C[C@H]2C(=O)Nc2ccc3sc(C)nc3c2)s1` gave DT40 TDP1 no CPT -2.6% and TDP1 cell CPT 18.5%[9.04 µM].
`C=C1[C@@H](O)[C@@H]2O[C@]3(CC[C@H](/C=C/[C@@H](C)[C@@H]4CC(C)=CC5(O[C@H](C[C@@](C)(O)C(=O)OC)CC[C@H]5O)O4)O3)CC[C@H]2O[C@@H]1[C@@H](O)C[C@H](C)[C@H]1OC2(CCCCO2)CC[C@H]1C` (some centres not stated) gave DT40 TDP1 no CPT 0.92µM*, TDP1 cell CPT 0.581µM*, TDP1 block 0.2% and ClpP mod 1.1%.
`CC1(C)OC(=O)C(=Cc2ccc(-c3ccc(Cl)c(C(=O)O)c3)o2)C(=O)O1` gave DT40 TDP1 no CPT 15.2%, TDP1 cell CPT 0.1% and TDP1 block 50.1µM*.
Screening CC(/C=N\Nc1nnc2c(n1)[nH]c1c(C)cccc12)=C\c1ccco1 returned DT40 TDP1 no CPT 10.3µM*, TDP1 cell CPT 9.2µM*, TDP1 block 6.8% and ClpP mod -0.7%.
`O=C(NC1CCN(Cc2ccccc2)CC1)c1cccc(NS(=O)(=O)c2ccc(Br)cc2)c1` gave DT40 TDP1 no CPT inconclusive, TDP1 cell CPT 18.4µM* and ClpP mod 0.3%.
`O=C(N/N=C/C=C/c1ccc2c(c1)OCO2)C(O)c1ccccc1` (configuration not stated) gave DT40 TDP1 no CPT -5.5%, TDP1 cell CPT -0.4% and ClpP mod -3.5%.
COc1ccccc1NS(=O)(=O)c1cccc(C(=O)NCC2(N3CCCCC3)CCCCC2)c1 was read as DT40 TDP1 no CPT -22.3%, TDP1 cell CPT -19.6% and ClpP mod 0.4%.
Screening Cc1ccccc1CNC(=O)COc1ccccc1 returned DT40 TDP1 no CPT 1.1%, TDP1 cell CPT -20.5% and ClpP mod 0.4%.
Screening C[C@H](O)[C@@H]1C(=O)N2CCc3c([nH]c4ccccc34)[C@@H]2C[C@@H]1N(C)Cc1ccc2c(c1)OCO2 returned DT40 TDP1 no CPT 16.4µM*, TDP1 cell CPT inconclusive and ClpP mod -12.5%.
For CCN(CC)c1nc(C#N)nc(N(CC)CC)n1 the results were DT40 TDP1 no CPT -15.6%, TDP1 cell CPT inconclusive, TDP1 block inconclusive and ClpP mod 0.8%.
COc1ccc(NC(=O)CN(C)C(=O)c2cn(-c3ccccc3)nc2-c2cccnc2)cc1 was read as DT40 TDP1 no CPT inconclusive, TDP1 cell CPT -25.9% and ClpP mod 0.7%.
For COc1cccc(-c2oc3ccc(C)cc3c(=O)c2O)c1 the results were DT40 TDP1 no CPT 13µM*, TDP1 cell CPT 20.6µM*, TDP1 block 3.2% and ClpP mod 4.4%.
